± gives the standard deviation of the averaged measurements.
System: iBMDM (immortalised mouse bone-marrow-derived macrophages), LPS-stimulated
Assay: mitochondrial superoxide (MitoSOX fluorescence) fold increase over unstimulated control; higher = more LPS-induced mitochondrial ROS (less inhibition)
Conditions: inhibitor concentration: 500 nM, LPS: 100 ng/ml
How it was run: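 Mitochondrial superoxide was expressed as fold induction over untreated macrophages. Immortalised mouse bone-marrow-derived macrophages were pretreated with kinase inhibitors (500 nM) for 30 min, loaded with 1 μM MitoSox for 10 min and stimulated with LPS (100 ng/ml). MitoSox fluorescence (excitation 510 nm, emission 580 nm) was read hourly over 4 h, and the three replicates were averaged.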

| SMILES | mitochondrial superoxide (time after LPS: 1 h) | mitochondrial superoxide (time after LPS: 2 h) | mitochondrial superoxide (time after LPS: 4 h) |
| --- | --- | --- | --- |
| CC1(COc2ccc3c(c2)ncn3-c2ccc3cccc(N4CCC(N)CC4)c3n2)COC1 | 1.04 ± 0.1 | 1.42 ± 0.11 | 1.66 ± 0.13 |
| O=C1C(c2c(O)[nH]c3ccccc23)=Nc2ccccc21 [Indirubin] | 1.22 ± 0.026 | 1.34 ± 0.073 | 1.42 ± 0.048 |
| O=C(NCc1ccccc1)c1csc(Nc2ccncn2)n1 [Thiazovivin] | 1.11 ± 0.012 | 1.2 ± 0.078 | 1.29 ± 0.11 |
| CO[C@H]1C[C@@H]2CC[C@@H](C)[C@@](O)(O2)C(=O)C(=O)N2CCCC[C@H]2C(=O)O[C@H]([C@H](C)C[C@@H]2CC[C@@H](O)[C@H](OC)C2)CC(=O)[C@H](C)/C=C(\C)[C@@H](O)[C@@H](OC)C(=O)[C@H](C)C[C@H](C)/C=C/C=C/C=C/1C [Rapamycin (Sirolimus)] | 1.7 ± 0.07 | 1.7 ± 0.094 | 1.7 ± 0.033 |
| C=CC(=O)Nc1cccc(Oc2nc(Nc3ccc(N4CCN(C)CC4)cc3OC)ncc2Cl)c1 | 1.42 ± 0.03 | 1.53 ± 0.052 | 1.68 ± 0.041 |
| Nc1ncnc2c1c(-c1cccc(OCc3ccccc3)c1)cn2C1CC(CN2CCCC2)C1 (stereo not given) | 1.44 ± 0.15 | 1.55 ± 0.18 | 1.62 ± 0.21 |
| O=C(NCCCNc1nc(Nc2cccc(NC(=O)N3CCCC3)c2)ncc1I)c1cccs1 | 1.14 ± 0.041 | 1.18 ± 0.036 | 1.13 ± 0.051 |
| Nc1nc(NCCNc2ncc(-n3ccnc3)c(-c3ccc(Cl)cc3Cl)n2)ccc1[N+](=O)[O-] | 1.17 ± 0.042 | 1.23 ± 0.024 | 1.31 ± 0.056 |
| CCCS(=O)(=O)Nc1ccc(F)c(C(=O)c2c[nH]c3ncc(Cl)cc23)c1F | 1.24 ± 0.15 | 1.26 ± 0.15 | 1.34 ± 0.21 |
| COc1cc(Nc2ncc(F)c(Nc3ccc4c(n3)NC(=O)C(C)(C)O4)n2)cc(OC)c1OC | 1.1 ± 0.027 | 1.14 ± 0.016 | 1.28 ± 0.11 |
| Cc1cnc(Nc2ccc(N3CCN(C)CC3)cc2)nc1Nc1cccc(S(=O)(=O)NC(C)(C)C)c1 | 1.36 ± 0.025 | 1.51 ± 0.04 | 1.65 ± 0.027 |
| NC(=O)c1cccc(-c2cc(Nc3ccc(OC(F)(F)F)cc3)ncn2)c1 | 1.14 ± 0.054 | 1.11 ± 0.054 | 1.21 ± 0.082 |
| CCc1cccc(CC)c1NC(=O)N1Cc2[nH]nc(NC(=O)c3ccc(N4CCN(C)CC4)cc3)c2C1 | 1.09 ± 0.027 | 1.24 ± 0.015 | 1.34 ± 0.099 |
| Cc1cc2c(F)c(Oc3ncnn4cc(OC[C@@H](C)O)c(C)c34)ccc2[nH]1 | 1.337 ± 0.0099 | 1.44 ± 0.11 | 1.53 ± 0.14 |
| COc1ccc(-c2nc(N3CCOCC3)c3sc(CN(C)c4ncc(C(=O)NO)cn4)cc3n2)cn1 | 1.31 ± 0.095 | 1.52 ± 0.1 | 1.77 ± 0.17 |
| O=C1NC(=O)/C(=C/c2ccc(-c3ccc(F)cc3O)o2)S1 | 1.4 ± 0.16 | 1.54 ± 0.25 | 1.78 ± 0.2 |
| Cn1cnc(=N)c2[nH]cnc21 [3-Methyladenine] | 1.25 ± 0.078 | 1.34 ± 0.12 | 1.58 ± 0.15 |
| Clc1ccc(C2(c3ccc(-c4cn[nH]c4)cc3)CCNCC2)cc1 | 1.16 ± 0.065 | 1.21 ± 0.061 | 1.25 ± 0.042 |
| CC[C@H](Nc1ncnc2[nH]cnc12)c1nc2cccc(F)c2c(=O)n1-c1ccccc1 [CAL-101 (Idelalisib, GS-1101)] | 1.34 ± 0.019 | 1.4 ± 0.06 | 1.48 ± 0.11 |
| CNCc1ccc(-c2cc(-c3nc(-c4ccc(S(=O)(=O)C(C)C)cc4)cnc3N)on2)cc1 | 1.12 ± 0.068 | 1.24 ± 0.057 | 1.26 ± 0.018 |
| C[C@H](Nc1ncnc2nc[nH]c12)c1cc2cccc(Cl)c2c(=O)n1-c1ccccc1 | 1.09 ± 0.045 | 1.2 ± 0.032 | 1.31 ± 0.023 |
| Nc1nc(N)c2nc(-c3cccc(O)c3)cnc2n1 | 1.03 ± 0.016 | 1.04 ± 0.043 | 1.09 ± 0.046 |
| O=C(Nc1ccc(-c2ccnc(Nc3ccc(N4CCOCC4)cc3)n2)cc1)C1CCCN1 (stereo not given) | 1.21 ± 0.058 | 1.232 ± 0.011 | 1.3 ± 0.068 |
| COc1cc2c(Oc3ccc4[nH]c(C)cc4c3F)ncnc2cc1OCCCN1CCCC1 [Cediranib (AZD2171)] | 1.65 ± 0.088 | 1.65 ± 0.079 | 1.78 ± 0.081 |
| O=C(Cc1ccc(-c2ccc(OCCN3CCOCC3)cc2)cn1)NCc1ccccc1 | 1.31 ± 0.1 | 1.4 ± 0.1 | 1.61 ± 0.11 |
| S=C(NCc1ccc2c(c1)OCO2)N1CCN(c2ncnc3c2oc2ccccc23)CC1 [Amuvatinib (MP-470)] | 1.18 ± 0.12 | 1.21 ± 0.076 | 1.15 ± 0.063 |
| c1cncc(CN2CCC(n3ncc4c(N5CCOCC5)nc(-c5ccc6[nH]ccc6c5)nc43)CC2)c1 | 1.34 ± 0.059 | 1.48 ± 0.077 | 1.66 ± 0.063 |
| Nc1ccc(C(=O)Nc2cccc(-c3nc(N4CCOCC4)c4oc5ncccc5c4n3)c2)cn1 | 1.15 ± 0.037 | 1.23 ± 0.053 | 1.24 ± 0.028 |
| NC(=O)Nc1sc(-c2ccc(F)cc2)cc1C(N)=O | 1.15 ± 0.055 | 1.2 ± 0.045 | 1.33 ± 0.06 |
| CN1CCN(CCOc2cc(OC3CCOCC3)c3c(Nc4c(Cl)ccc5c4OCO5)ncnc3c2)CC1 [Saracatinib (AZD0530)] | 1.516 ± 0.0097 | 1.63 ± 0.047 | 1.85 ± 0.073 |
